The panel holds about 83,000 compounds, 20% with a hit somewhere; the sample as a whole holds those more often.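 48-hour exposure, single concentration, 96-well plates; percent growth endpoint where 0 means no net growth. Active: below 10.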 Active and inactive are the calls of the source.
What was measured:
Test in all cases: NCI-60 one-dose screen, 48 h (100 = growth as untreated, 0 = no growth, -100 = all killed)
[1] = test system: NCI-H23 lung; conditions: 10 µM unless noted
[2] = test system: NCI-H226 lung; conditions: 10 µM unless noted
[3] = test system: NCI-H322M lung; conditions: 10 µM unless noted
[4] = test system: HOP-62 NSCLC; conditions: 10 µM unless noted
[5] = test system: NCI-H460 lung; conditions: 10 µM unless noted
[6] = test system: HOP-92 NSCLC; conditions: 10 µM unless noted
[7] = test system: NCI-H522 lung; conditions: 10 µM unless noted
[8] = test system: A549/ATCC NSCLC; conditions: 10 µM unless noted
[9] = test system: 786-0 renal; conditions: 10 µM unless noted
[10] = test system: COLO 205 colon; conditions: 10 µM unless noted
[11] = test system: DU-145 prostate; conditions: 10 µM unless noted
[12] = test system: K-562 leukemia; conditions: 10 µM unless noted
[13] = test system: MALME-3M melanoma; conditions: 10 µM unless noted
[14] = test system: MDA-MB-231 breast; conditions: 10 µM unless noted
[15] = test system: RXF 393 renal; conditions: 10 µM unless noted
[16] = test system: SF-268 CNS; conditions: 10 µM unless noted
[17] = test system: SF-295 CNS; conditions: 10 µM unless noted
[18] = test system: SF-539 CNS; conditions: 10 µM unless noted
[19] = test system: UACC-257 melanoma; conditions: 10 µM
[20] = test system: M14 melanoma; conditions: 10 µM unless noted

Measured: growth

CC(C)C[C@H](NC(=O)[C@H](Cc1ccccc1)n1ccc(N2CCCCC2)cc1=O)B(O)O
active: [2] -68.7% | [6] -10.1% | [7] -7.97% | [12] 9.62% | [13] -23.8% | [14] -26.2% | [15] -54% | [16] -8.05% | [17] 7.12% | [18] -11.5% | [19] -16.9%
inactive: [1] 19.7% | [3] 70.7% | [4] 13.1% | [5] 34.7% | [8] 19% | [9] 28% | [10] 28.9% | [11] 41.3% | [20] 12.5%

O=C(c1ccncc1)N1N=C(c2ccc(Cl)cc2)CC1c1c[nH]c2ccccc12 (stereo not given)
inactive: [1] 85.9% | [2] 82.7% | [3] 96.3% | [4] 75.1% | [5] 96.8% | [6] 94.7% | [7] 80.8% | [8] 95% | [9] 104% | [10] 97.9% | [11] 102% | [12] 88.3% | [13] 96.7% | [14] 71.3% | [15] 112% | [16] 94.2% | [17] 97% | [18] 97% | [19] 95.9% | [20] 95.3%

Cc1ccc(Cn2c(-c3nonc3N)nc3ccccc32)cc1
inactive: [1] 83.3% | [2] 82.7% | [3] 86% | [4] 76.5% | [5] 71.4% | [6] 77.6% | [7] 66.4% | [8] 57.3% | [9] 92.3% | [10] 80% | [11] 100% | [12] 12.9% | [13] 81.6% | [14] 83.5% | [15] 82.1% | [16] 81.5% | [17] 82.3% | [18] 80.4% | [19] 89.6% | [20] 66.4%

COc1ccc(NC(=O)CSc2nc3ccccc3c(=O)n2-c2ccccc2C(F)(F)F)c(OC)c1OC
inactive: [1] 102% | [2] 102% | [3] 116% | [4] 78% | [5] 99.4% | [6] 77.3% | [7] 112% | [8] 98.3% | [9] 101% | [10] 102% | [11] 105% | [12] 94.5% | [13] 106% | [14] 89% | [15] 108% | [16] 100% | [17] 94.2% | [18] 94.7% | [19] 100% | [20] 97.5%

NS(=O)(=O)c1ccc(CN2C(=O)c3cccc4cccc(c34)C2=O)cc1
inactive: [1] 107% | [2] 86.1% | [3] 93% | [4] 81.8% | [5] 110% | [6] 82.7% | [7] 89.9% | [8] 92.1% | [9] 99.2% | [10] 99.4% | [11] 105% | [12] 96% | [13] 112% | [14] 94.3% | [15] 97.6% | [16] 92.4% | [17] 110% | [18] 88.8% | [19] 103% | [20] 105%

C[C@]12CC[C@@H]3c4cc(O)c(O)cc4CC[C@H]3[C@@H]1CC[C@@H]2O
inactive: [1] 64.5% | [2] 97.8% | [3] 60.6% | [4] 44.4% | [5] 29.5% | [6] 18.1% | [8] 43.3% | [9] 43% | [10] 115% | [11] 39.1% | [13] 16.8% | [14] 48.1% | [15] 28.7% | [16] 46.7% | [17] 35% | [19] 31.2% | [20] 23.4%
active: [7] -8.58% | [12] 7.32% | [18] -1.85%

COc1cc(OC)c(C(=O)/C=C/c2cccc(C(F)(F)F)c2)c(OC)c1
active: [1] 5.06% | [5] -1.87% | [6] 2.76% | [7] -31.8% | [8] 6.1% | [15] -12.9% | [18] -0.21% | [20] 9.53%
inactive: [2] 25.1% | [3] 13.2% | [4] 18.7% | [9] 13.4% | [10] 12.9% | [11] 11.6% | [12] 11.8% | [13] 51.4% | [14] 20.7% | [16] 14.7% | [17] 17.4% | [19] 31.3%

COc1ccccc1CNCCCN1C(=O)c2ccc3c4c(ccc(c24)C1=O)C(=O)N(CCCNCCCCNCCCCN)C3=O
inactive: [2] 27% | [4] 22.2% | [9] 23.3% | [15] 22.6% | [18] 11%
active: [1] 6.63% | [3] -21.5% | [5] 0.275% | [6] -6.2% | [7] -40.8% | [8] -3.81% | [10] -45.4% | [11] 9.88% | [12] 7.51% | [13] -83.9% | [14] 8.05% | [16] 4.92% | [17] 2.29% | [19] -56.2% | [20] -5.69%

O=C(O)c1cn(C2CC2)c2cc(N3CCN(S(=O)(=O)c4ccc(Cl)c(Cl)c4)CC3)c(F)cc2c1=O
active: [1] 1.76% | [5] 5.77% | [7] -21.4% | [8] 6.02% | [10] -68.4% | [13] -1.09% | [17] -7.27% | [19] 8.87%
inactive: [2] 41.4% | [3] 21.3% | [4] 15.2% | [6] 12.2% | [9] 27.8% | [11] 17.2% | [12] 16.9% | [14] 36.6% | [15] 29.1% | [16] 19.6% | [18] 11.4% | [20] 18.5%

COc1ccc(/C=C/c2nc(N3CCOCC3)c3cc(F)c(F)cc3n2)cc1OC
inactive: [1] 34.8% | [2] 33.2% | [3] 70.2% | [4] 86.8% | [5] 36.4% | [6] 33.7% | [7] 26% | [8] 30.9% | [9] 45.4% | [10] 15.6% | [11] 53.5% | [12] 16.4% | [13] 42.3% | [14] 55.4% | [15] 48.6% | [16] 53.5% | [17] 19.3% | [18] 56.8% | [19] 20.5% | [20] 28%

COc1cc(NC(=O)c2cc3ccccc3nc2Nc2ccc(F)cc2)cc(OC)c1OC
inactive: [1] 39.8% | [2] 43% | [3] 65.8% | [4] 83.2% | [5] 40.3% | [6] 28.5% | [7] 49.8% | [8] 42.8% | [9] 53.5% | [10] 38% | [11] 69.8% | [12] 37.3% | [13] 66.7% | [14] 51.2% | [15] 50.6% | [16] 50.9% | [17] 39.5% | [18] 40.5% | [19] 27.6% | [20] 30.2%

Clc1nc(-c2cccnc2)nc2sc3c(c12)CCCCCC3
inactive: [1] 99.5% | [2] 98.6% | [3] 102% | [4] 97.5% | [5] 107% | [6] 86.2% | [7] 85.7% | [8] 94.8% | [9] 101% | [10] 107% | [11] 109% | [12] 101% | [13] 103% | [14] 97.7% | [15] 116% | [16] 95.7% | [17] 92.9% | [18] 96.6% | [19] 93.1% | [20] 107%

O=C(O)Cc1ccc2c(c1)Cc1cccnc1O2
inactive: [1] 98.9% | [2] 91.7% | [3] 109% | [4] 106% | [5] 105% | [6] 112% | [7] 95.7% | [8] 96.1% | [9] 98% | [10] 111% | [11] 107% | [12] 114% | [13] 98.5% | [14] 111% | [15] 91.2% | [16] 103% | [17] 108% | [18] 99.7% | [19] 106% | [20] 103%

COc1cc2nc(Cl)nc(NCCO)c2cc1OC
inactive: [1] 108% | [2] 98.2% | [3] 105% | [4] 114% | [5] 95.7% | [6] 95.6% | [7] 100% | [8] 97.7% | [9] 111% | [10] 125% | [11] 112% | [12] 105% | [13] 94.4% | [14] 109% | [15] 107% | [16] 110% | [17] 103% | [18] 96.1% | [19] 98.6% | [20] 110%

COC12CC(=O)C(C(C)=O)=C(O)C1(C)c1c(O)c(C)c(O)c(C(C)=O)c1O2 (stereo not given)
inactive: [1] 50.5% | [2] 81.2% | [3] 71.4% | [4] 86% | [5] 55.1% | [6] 46% | [7] 70.1% | [8] 64.8% | [9] 60.8% | [10] 99.8% | [11] 90.2% | [12] 70.4% | [13] 90.7% | [14] 92.7% | [15] 90.3% | [16] 78.4% | [17] 13.3% | [18] 78.5% | [19] 90.7% | [20] 66.7%
